Compound activity deposited in PubChem BioAssay by National Center for Advancing Translational Sciences (NCATS).
The list is not random: actives were taken first. Their share in the collection is about 10%.
JMJD2A Tudor: inhibitors of human JMJD2A Tudor domain. O75164. Potency, µM (top dose mostly 114 µM), for the others: top-dose activity change, negative = inhibition, most hits filed as inhibitors. AID 504339. AlphaScreen JMJD2A-Tudor / H3K4me3 peptide binding. 390,000 compounds, 4.4% hits; further: potency means the concentration at half of the fitted maximal effect; on the % scale 0 is the no-effect control and ±100 the full control effect; nearly all actives have a fitted effect of over 50% in size
CtBP-E1A blk: inhibitors of CtBP/E1A interaction. AlphaScreen GST-E1A/His-CtBP binding, 1536-well; stronger effect = lower value. activity change, % (test concentration not listed). 340,000 compounds, 0.49% hits. AID 651724; in the data active means activity change below about -65%; inconclusive means mostly about -30% to -63%; further: on the % scale 0 is the no-effect control and ±100 the full control effect
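GST-E1A and His-tagged CtBP (125 nM each as 5X stock) were preincubated with pin-transferred compound for 2 h at 37 °C in the dark, then glutathione donor and nickel acceptor beads were added for 1 h before AlphaScreen reading.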
Six1-Eya2 inh: inhibitors of human Six1/Eya2 interaction | Q15475+O00167 | AlphaScreen GST-Six1/His-Eya2 binding, biochemical; stronger effect = lower value | activity change, % (test concentration not listed) | 360,000 compounds, 0.56% hits | AID 651725; in the data active means activity change below about -65%; inconclusive means mostly about -30% to -63%; further: on the % scale 0 is the no-effect control and ±100 the full control effect
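AlphaScreen with GST-Six1 and His-Eya2 (5X mix: 250 nM and 500 nM), glutathione donor and nickel acceptor beads; buffer 50 mM Tris pH 8.0, 300 mM NaCl, 1 mM TCEP; 1 h at 37 C in the dark.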
BAZ2B block: inhibitors of human BAZ2B bromodomain. 360,000 compounds, 4.4% hits. AlphaScreen BAZ2B-H3K14Ac peptide displacement. Q9UIF8. Potency, µM (highest dose often 114 µM), inactives show top-dose activity change, negative = inhibition, most hits filed as inhibitors; further: potency means the concentration at half of the fitted maximal effect; on the % scale 0 is the no-effect control and ±100 the full control effect; nearly all actives have a fitted effect of over 60% in size
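Protein-peptide AlphaScreen: BAZ2B 50 nM, b-H3K14Ac 50 nM, 1x PBS pH 7.4 + 0.01% Tween-20. Preincubation 30 min RT; cpd 30 min RT (top 110 uM); beads 20 min RT, light-protected.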
G9a inh: G9a (human) methyltransferase inhibition. Q96KQ7. G9a H3K9 monomethylation, AlphaScreen, 2 h. Potency, µM (doses to about 102 µM), for inactives: top-dose activity, negative = inhibition, hits mostly inhibitors. AID 504332. 350,000 compounds, 8.8% hits; further: potency means the concentration at half of the fitted maximal effect; on the % scale 0 is the no-effect control and ±100 the full control effect; nearly all actives have a fitted effect of over 75% in size
Target sequence (Q96KQ7 913-1193 limits assumed): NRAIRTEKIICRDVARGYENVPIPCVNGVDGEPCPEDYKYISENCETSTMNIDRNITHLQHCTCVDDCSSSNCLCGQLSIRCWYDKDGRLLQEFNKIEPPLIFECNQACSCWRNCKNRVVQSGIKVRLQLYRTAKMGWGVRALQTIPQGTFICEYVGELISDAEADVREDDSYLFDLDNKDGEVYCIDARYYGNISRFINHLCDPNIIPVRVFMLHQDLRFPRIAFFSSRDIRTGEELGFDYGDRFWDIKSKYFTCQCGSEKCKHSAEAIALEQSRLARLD
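Enzyme 20 nM + cpd, 15 min RT; add b-H3K9 pep 500 nM / SAM 20 uM; 2 h RT; anti-H3K9me1 Ab 0.5 ug/mL + SA donor / anti-rabbit acceptor beads 20 ug/mL each, 10 min; AlphaScreen read.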
HP1b chromo inh: blocks HP1-beta chromodomain binding to methylated histone tails. 390,000 compounds, 0.56% hits. P83916. AlphaScreen HP1-beta / biotin-H3K9me3 peptide binding. Potency, µM (highest dose often 114 µM), inactives show top-dose activity change, negative = inhibition, most hits filed as inhibitors. AID 540317; further: potency means the concentration at half of the fitted maximal effect; nearly all actives have a fitted effect of over 70% in size
Target sequence (P83916 whole entry, looked up): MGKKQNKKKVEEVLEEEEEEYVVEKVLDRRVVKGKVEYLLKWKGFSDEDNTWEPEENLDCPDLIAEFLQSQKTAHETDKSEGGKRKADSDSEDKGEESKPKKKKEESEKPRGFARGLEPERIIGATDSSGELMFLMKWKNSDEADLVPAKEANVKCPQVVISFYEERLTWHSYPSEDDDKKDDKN
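Compound inhibition of the preformed complex between 50 nM HP1-beta and 50 nM biotinylated H3K9me3 peptide was read by AlphaScreen. Buffer was PBS pH 7.4 with 0.01% Tween-20. Incubations ran 30 min at room temperature, with 10 ug/mL donor/acceptor beads.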
* = called active by the depositor; ? = inconclusive; nt = not tested or not shown; [ ] = another dose, or the depositor's remark. Unless noted, the call rests on the fitted dose curve; in most records, active means well fitted inhibition curve with a large enough effect; inconclusive means small, poorly fitted or top-dose-only effect; inactive means no such curve, though single readings can be large or run the other way.

SMILES	JMJD2A Tudor	CtBP-E1A blk	Six1-Eya2 inh	BAZ2B block	G9a inh	HP1b chromo inh
O=C(c1ccccc1)N1CCN(C2CCCCCC2)CC1	3.2µM*	-1	10	56µM*	?	?
Cc1ccc(NS(=O)(=O)c2ccc3c(c2)C(Cl)(Cl)C(=O)N3)cc1C	-31%	nt	nt	nt	nt	nt
O=C(O)c1cc(-c2ccccc2)c(N2CCOCC2)s1	-14%	27	13	-4%	79µM*	63%
CCOC(=O)Cc1nnc(NC(=O)CSc2nnc3c(n2)[nH]c2ccccc23)s1	-20%	-29	?	?	32%[59 µM]	19%
Cc1cc[n+](Cc2ccc([N+](=O)[O-])cc2)cc1	-12%	-2	14	-9%	45µM*	11%
CCOc1ccc(-c2ccc(SCC(=O)Nc3nnc(CC)s3)nn2)cc1	-18%	11	-11	-2%	28µM*	10%
CN(C)c1ccc(CN(CC2CCCO2)C(=O)COc2ccccc2Cl)cc1 (centres undefined)	45µM*	nt	nt	40µM*	13µM*	?
CC1=C([N+](=O)[O-])C(c2ccc(Cl)cc2)NC(=O)N1C (centres undefined)	20µM*	6	1	3%	nt	-13%
COc1ccc(CC(N)c2csc(NC(=O)C(c3ccccc3)c3ccccc3)n2)cc1 (centres undefined)	nt	0	1	nt	nt	nt
O=C(Nc1ccc2oc(-c3ccncc3)nc2c1)c1c(F)c(F)c(F)c(F)c1F	-15%[11.4 µM]	-4	-2	-1%	-1%[12.7 µM]	26%
O=C(NCCC1=CCCCC1)Nc1ccc2nsnc2c1	26%	9	6	-29%	40µM*	76%
CC1=NN(c2ccc(C(=O)O)cc2)C(=O)/C1=C\c1ccc(OC(=O)c2cccs2)cc1	-6%[11.4 µM]	nt	?	?	32µM*	-8%
Cn1c2ccc(Br)cc2c2nnc(SCC(=O)O)nc21	-2%	nt	-27	2%	nt	29%
CN1CCN(CC#CCC(O)(c2ccccc2)c2ccccc2)CC1	-11%	-3	5	-22%	71µM*	15%
COc1ccc(OCc2nc3ccc(S(=O)(=O)Nc4ccccc4Cl)cc3[nH]2)cc1	40µM*	-4	?	-19%	-11%[59 µM]	0%
CN1CCN(c2cccc3c2S(=O)(=O)N[C@@H](Cc2ccccc2)CO3)CC1	nt	3	-1	nt	nt	nt
COc1cc(OC)cc(-c2c(C#Cc3ccsc3)c3cc(-c4ccc(C(N)=O)cc4)ccc3n2C)c1	-24%	1	-5	-8%	9%[0.501 µM]	15%
C(=C\c1ccccc1)/CN1CCN(C(c2nnnn2Cc2ccccc2)C2CC2)CC1 (centres undefined)	nt	-14	-16	nt	nt	nt
CCOC(=O)c1c(NC(=O)c2cc(C)on2)c2cc([N+](=O)[O-])ccc2n1C	-6%	nt	-27	2%	11%	17%
Cc1cc(C)n2nc(SCCCC(=O)c3ccc(F)cc3)nc2n1	-24%	16	-22	-10%	50µM*	12%
O=C1CCC(C(=O)OCc2ccccc2)N1 (centres undefined)	-15%	0	3	-4%	6.3µM*	15%
CSCc1nc2sc(C(=O)Nc3nc(C)cs3)c(C)c2c(=O)[nH]1	-14%	-18	-16	?	45µM*	36%
Cc1c(NC(=O)CN2CCN(c3ccc([N+](=O)[O-])cc3)CC2)c(=O)n(-c2ccccc2)n1C	-4%	-3	-12	-21%	1%	24%[57 µM]
CCN(CC)S(=O)(=O)c1ccc(N2CCCCC2)c(NC(=O)c2ccncc2)c1	-10%	13	0	-17%	-8%	24%
Cc1ncn(-c2ccccc2)c1-c1ccccc1	?	-13	-14	50µM*	21%[2.33 µM]	-5%
SMILES	JMJD2A Tudor	CtBP-E1A blk	Six1-Eya2 inh	BAZ2B block	G9a inh	HP1b chromo inh
CC1CCN(C(=S)NC(=O)c2ccco2)CC1	-20%	6	6	?	nt	23%
CN(CC(=O)Nc1ccc(Cl)c(Cl)c1)C1CCCCC1	22µM*	20	2	-28%	22µM*	?
NC(CCc1ccccc1)c1csc(NC(=O)Nc2cccc(C(F)(F)F)c2)n1 (centres undefined)	nt	-3	2	nt	nt	nt
S=C(Nc1ccccc1Cl)Nc1ccc(Cl)cc1Cl	-8%	3	7	-3%	-7%[59 µM]	14%
CC(C)c1cccc(C(C)C)c1NC1=NS(=O)(=O)c2ccccc21	-19%	nt	nt	4%	4%[59 µM]	16%
CCC(=O)N(C)/C=C1\Sc2ccccc2C1=O	-21%[11.4 µM]	2	-1	56µM*	?	32%
Cc1ccc(-n2c(N)c(C(=O)N3CCOCC3)sc2=S)cc1	?	-1	-1	-5%	?	-15%
O=C(COc1ccccc1-c1nnc(-c2ccccc2)o1)Nc1ccc(Br)cc1F	-2%	nt	nt	-6%	15%[59 µM]	11%
O=C1OCCN/C1=C\C(=O)c1ccc(Cl)cc1	?	7	6	-25%	56µM*	-10%
COc1cccc(-n2c(CN3CCN(c4ccccn4)CC3)nc3ccc([N+](=O)[O-])cc3c2=O)c1	-32%	nt	-9	56µM*	28µM*	-7%[57 µM]
COC(=O)c1[nH]c2cccc(OC)c2c1NC(=O)CCN1CCN(c2cccc(Cl)c2)CC1	nt	nt	nt	-39%	50µM*	nt
NS(=O)(=O)c1ccc(CCNC(=O)c2cnc(Cl)c(Cl)c2)cc1	-10%	-3	2	2%	-9%	-9%
COc1ccc(S(=O)(=O)N2CCN(C(=S)NCCc3ccccc3)CC2)cc1	-16%	12	-9	-21%	-6%[12.7 µM]	27%
Cc1ccc([N+](=O)[O-])cc1N=Nc1c(-c2ccc([N+](=O)[O-])cc2)[nH]n(C(N)=S)c1=O	?	-11	-2	32µM*	?	-4%
CN(CCc1ccccn1)S(=O)(=O)c1ccccc1F	?	7	?	?	45µM*	30%
CCOc1ccc(C(=O)Nc2nnc(C(C)C)s2)cc1OCC	-8%	-1	-2	4%	10µM*	2%
Cc1ccc(S(=O)(=O)N[C@H](CNCc2ccccc2)C(C)C)cc1	nt	8	8	nt	nt	nt
Cc1ccc(-n2c(C)n[nH]c2=S)cc1C	8.9µM*	7	2	1%	5µM*	16%
Oc1c(Br)cc(Br)cc1CNc1ccc(F)cc1	?	?	-18	40µM*	45µM*	-16%
CCCn1c(N2CCN(CC(=O)c3c[nH]c4ccccc34)CC2)nc2c1c(=O)[nH]c(=O)n2C	45µM*	-4	1	17%	?	14%
CCCC(=O)NC(c1ccc(C)cc1)c1ccc2cccnc2c1O (centres undefined)	56µM*	-90*	-66*	14µM*	-4%	56%
CC1(C(=O)NC2CCc3ccccc32)CCN1CCc1ccccc1 (centres undefined)	nt	0	-25	nt	nt	nt
